The record followed here is article PMC7862700, “An all-to-all approach to the identification of sequence-specific readers for epigenetic DNA modifications on cytosine”.

Assay in all cases: DAPPL (digital affinity profiling via proximity ligation, sequencing); 10 mM Tris-HCl pH 7.5, 50 mM NaCl, 1 mM DTT, 4% glycerol, room temperature, 30 min; GST-TFs on glutathione beads, 16-mer random dsDNA library, 0.1% formaldehyde crosslink after washing; high values mean tight binding
For one experiment, the target named is T1, FEV (Homo sapiens, UniProt Q99581 1-238).
T1 sequence: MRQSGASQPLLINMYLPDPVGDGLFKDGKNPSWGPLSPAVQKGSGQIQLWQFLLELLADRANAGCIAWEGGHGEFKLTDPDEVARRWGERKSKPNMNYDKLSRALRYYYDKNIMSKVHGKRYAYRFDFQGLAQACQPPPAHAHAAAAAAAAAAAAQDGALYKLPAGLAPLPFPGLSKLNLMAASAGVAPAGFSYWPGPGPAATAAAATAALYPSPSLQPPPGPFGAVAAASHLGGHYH
Conditions: protein: recombinant; tags: N-terminal GST; dsDNA, one strand shown. The procedure, abridged: (§1)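 Binding signal is each hexamer's read frequency for a factor divided by its frequency in the tag-only sample. The factors were GST-fused human transcription factors from yeast, captured on glutathione beads, DNA-barcoded and pooled with that sample. Pools were incubated with 200 nmole of a random double-stranded 16-mer DNA library in Tris/NaCl/DTT/glycerol buffer at room temperature for 30 min, then washed, crosslinked with 0.1% formaldehyde, proximity-ligated with BsaI/T4 ligase (1 h, 37 °C), PCR-amplified and sequenced on an Illumina NextSeq500.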

The next experiment has as its target ETV5 (Homo sapiens, UniProt P41161 1-510). Conditions: protein: recombinant; tags: N-terminal GST; dsDNA, one strand shown. The procedure, abridged:
as §1

The next experiment has as its target HSF1 (Homo sapiens, UniProt Q00613 1-529). Conditions: protein: recombinant; tags: N-terminal GST; chain copies: 3; dsDNA, one strand shown. The method in brief: as §1
The next experiment has as its target T2, SPIC (Homo sapiens, UniProt Q8N5J4 1-248).
T2 sequence: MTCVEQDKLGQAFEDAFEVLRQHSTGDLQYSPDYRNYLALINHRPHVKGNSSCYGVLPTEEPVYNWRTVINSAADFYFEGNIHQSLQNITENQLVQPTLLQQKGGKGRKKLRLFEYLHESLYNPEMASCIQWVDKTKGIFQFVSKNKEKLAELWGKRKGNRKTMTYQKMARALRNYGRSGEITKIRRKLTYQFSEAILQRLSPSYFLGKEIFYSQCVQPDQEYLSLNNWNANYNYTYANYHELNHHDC
The note with it: protein: recombinant; tags: N-terminal GST; dsDNA, one strand shown. The method in brief: as §1

The target of another experiment is ELF4 (Homo sapiens, UniProt Q99607 1-663). The note with it: protein: recombinant; tags: N-terminal GST; dsDNA, one strand shown. The procedure, abridged: as §1
For the next experiment, the target named is T3, ELK4 (Homo sapiens, UniProt P28324-2 1-405).
T3 sequence: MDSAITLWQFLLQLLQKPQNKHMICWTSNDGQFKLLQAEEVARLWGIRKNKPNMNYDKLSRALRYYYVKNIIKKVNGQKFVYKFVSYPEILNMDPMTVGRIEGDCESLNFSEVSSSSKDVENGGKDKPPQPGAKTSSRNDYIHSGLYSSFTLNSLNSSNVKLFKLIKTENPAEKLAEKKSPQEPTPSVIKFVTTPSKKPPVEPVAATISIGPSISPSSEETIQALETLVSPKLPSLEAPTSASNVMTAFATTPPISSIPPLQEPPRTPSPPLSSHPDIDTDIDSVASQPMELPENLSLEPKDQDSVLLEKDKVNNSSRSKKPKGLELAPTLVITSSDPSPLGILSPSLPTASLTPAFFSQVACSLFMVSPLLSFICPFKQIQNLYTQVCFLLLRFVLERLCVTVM
The note with it: protein: recombinant; tags: N-terminal GST; dsDNA, one strand shown. The method in brief:
as §1

For a further experiment, the target named is T4, ETV2 (Homo sapiens, UniProt O00321 1-342).
T4 sequence: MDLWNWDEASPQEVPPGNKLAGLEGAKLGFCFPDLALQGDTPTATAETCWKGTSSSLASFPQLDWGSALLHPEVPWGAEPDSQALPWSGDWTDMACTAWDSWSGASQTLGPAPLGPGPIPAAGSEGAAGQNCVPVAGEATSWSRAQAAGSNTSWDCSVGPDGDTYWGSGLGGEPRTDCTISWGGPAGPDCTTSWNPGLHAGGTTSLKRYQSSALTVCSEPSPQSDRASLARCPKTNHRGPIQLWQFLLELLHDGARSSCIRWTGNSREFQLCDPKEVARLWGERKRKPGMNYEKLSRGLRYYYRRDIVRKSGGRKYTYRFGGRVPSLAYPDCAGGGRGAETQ
The note with it: protein: recombinant; tags: N-terminal GST; dsDNA, one strand shown. The procedure, abridged:
as §1

The next experiment deals with T5, ELF3 (Homo sapiens, UniProt P78545 1-371).
T5 sequence: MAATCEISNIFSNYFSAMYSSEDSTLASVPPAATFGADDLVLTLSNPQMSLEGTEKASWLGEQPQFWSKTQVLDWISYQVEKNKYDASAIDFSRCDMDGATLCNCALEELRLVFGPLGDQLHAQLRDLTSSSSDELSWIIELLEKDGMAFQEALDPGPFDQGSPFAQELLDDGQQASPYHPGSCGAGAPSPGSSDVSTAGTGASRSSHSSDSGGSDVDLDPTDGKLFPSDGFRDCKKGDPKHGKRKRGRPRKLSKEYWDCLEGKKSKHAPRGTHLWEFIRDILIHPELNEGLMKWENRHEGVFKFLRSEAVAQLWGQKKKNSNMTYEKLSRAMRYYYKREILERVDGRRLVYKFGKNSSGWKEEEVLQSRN
The note with it: protein: recombinant; tags: N-terminal GST; dsDNA, one strand shown. The method in brief:
as §1

In the next experiment the target is CRX (Homo sapiens, UniProt O43186 1-299). Conditions: protein: recombinant; tags: N-terminal GST; dsDNA, one strand shown. The procedure, abridged: as §1
In a further experiment the target is ETV1 (Homo sapiens, UniProt P50549 1-477). The note with it: protein: recombinant; tags: N-terminal GST; dsDNA, one strand shown. The method in brief:
as §1

For a further experiment, the target named is T6, ERF (Homo sapiens, UniProt P50548 1-548).
T6 sequence: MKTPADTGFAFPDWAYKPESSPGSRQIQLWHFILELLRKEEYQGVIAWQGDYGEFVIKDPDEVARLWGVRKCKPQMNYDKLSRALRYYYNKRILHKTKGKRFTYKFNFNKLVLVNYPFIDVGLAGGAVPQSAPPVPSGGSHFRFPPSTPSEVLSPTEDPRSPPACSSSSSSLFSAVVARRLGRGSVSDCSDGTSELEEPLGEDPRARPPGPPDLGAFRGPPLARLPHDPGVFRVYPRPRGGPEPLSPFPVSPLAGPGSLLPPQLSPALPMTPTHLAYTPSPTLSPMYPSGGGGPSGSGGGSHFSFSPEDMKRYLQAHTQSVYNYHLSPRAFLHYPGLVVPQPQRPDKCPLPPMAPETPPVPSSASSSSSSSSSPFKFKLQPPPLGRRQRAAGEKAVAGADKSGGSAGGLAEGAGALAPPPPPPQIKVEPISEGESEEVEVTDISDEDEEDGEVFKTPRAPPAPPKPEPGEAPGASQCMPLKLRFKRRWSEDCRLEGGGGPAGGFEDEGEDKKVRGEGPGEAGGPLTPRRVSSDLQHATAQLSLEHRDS
Conditions: protein: recombinant; tags: N-terminal GST; dsDNA, one strand shown. The procedure, abridged: as §1

The target in the next experiment is T7, ETV3L (Homo sapiens, UniProt Q6ZN32 1-361).
T7 sequence: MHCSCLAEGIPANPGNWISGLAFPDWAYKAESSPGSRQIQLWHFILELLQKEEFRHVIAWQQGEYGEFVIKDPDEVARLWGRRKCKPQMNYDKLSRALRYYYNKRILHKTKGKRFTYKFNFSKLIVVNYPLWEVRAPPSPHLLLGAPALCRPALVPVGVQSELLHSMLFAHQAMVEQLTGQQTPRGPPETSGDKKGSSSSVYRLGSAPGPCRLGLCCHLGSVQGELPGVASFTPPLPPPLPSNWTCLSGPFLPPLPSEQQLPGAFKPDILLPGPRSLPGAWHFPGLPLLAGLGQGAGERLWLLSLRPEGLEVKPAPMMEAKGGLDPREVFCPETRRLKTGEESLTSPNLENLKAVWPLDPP
Conditions: protein: recombinant; tags: N-terminal GST; dsDNA, one strand shown. The procedure, abridged:
as §1

Another experiment deals with T8, ETS2 (Homo sapiens, UniProt P15036 1-469).
T8 sequence: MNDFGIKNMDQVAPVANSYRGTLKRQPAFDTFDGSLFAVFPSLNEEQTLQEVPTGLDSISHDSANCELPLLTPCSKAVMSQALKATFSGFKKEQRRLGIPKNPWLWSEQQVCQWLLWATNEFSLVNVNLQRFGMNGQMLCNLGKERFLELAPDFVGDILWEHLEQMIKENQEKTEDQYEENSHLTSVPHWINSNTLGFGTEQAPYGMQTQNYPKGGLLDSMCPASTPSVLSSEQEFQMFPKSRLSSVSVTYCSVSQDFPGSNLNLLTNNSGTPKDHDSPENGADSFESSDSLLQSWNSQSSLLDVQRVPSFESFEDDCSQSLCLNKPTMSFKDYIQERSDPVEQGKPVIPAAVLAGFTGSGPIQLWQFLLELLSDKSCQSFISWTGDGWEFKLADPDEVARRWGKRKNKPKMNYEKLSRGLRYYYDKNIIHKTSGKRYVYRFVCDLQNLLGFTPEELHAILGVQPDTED
Conditions: protein: recombinant; tags: N-terminal GST; dsDNA, one strand shown. The method in brief:
as §1

The target of a further experiment is T9, SPDEF (Homo sapiens, UniProt O95238 1-335).
T9 sequence: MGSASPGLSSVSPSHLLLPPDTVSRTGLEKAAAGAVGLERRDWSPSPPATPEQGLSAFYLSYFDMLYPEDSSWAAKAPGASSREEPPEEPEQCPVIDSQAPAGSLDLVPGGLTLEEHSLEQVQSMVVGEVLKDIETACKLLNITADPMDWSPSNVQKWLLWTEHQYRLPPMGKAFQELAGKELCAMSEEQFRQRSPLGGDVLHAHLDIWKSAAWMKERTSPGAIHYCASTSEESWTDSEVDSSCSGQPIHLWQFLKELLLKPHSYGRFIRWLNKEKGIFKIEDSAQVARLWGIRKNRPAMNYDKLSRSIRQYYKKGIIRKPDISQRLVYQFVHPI
Conditions: protein: recombinant; tags: N-terminal GST; dsDNA, one strand shown. The procedure, abridged: as §1

The target in a further experiment is T10, ETV7 (Homo sapiens, UniProt Q9Y603 1-341).
T10 sequence: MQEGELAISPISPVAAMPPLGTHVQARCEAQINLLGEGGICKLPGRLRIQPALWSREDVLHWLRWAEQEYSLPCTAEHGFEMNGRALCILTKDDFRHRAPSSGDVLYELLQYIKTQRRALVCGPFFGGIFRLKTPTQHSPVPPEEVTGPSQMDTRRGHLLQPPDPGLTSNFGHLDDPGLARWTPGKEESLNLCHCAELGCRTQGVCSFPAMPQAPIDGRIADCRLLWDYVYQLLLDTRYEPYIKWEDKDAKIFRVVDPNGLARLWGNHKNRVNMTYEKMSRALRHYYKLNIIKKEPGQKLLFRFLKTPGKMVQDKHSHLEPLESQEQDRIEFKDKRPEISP
The note with it: protein: recombinant; tags: N-terminal GST; dsDNA, one strand shown. The procedure, abridged:
as §1

In a further experiment the target is T11, ELF5 (Homo sapiens, UniProt Q9UKW6-2 1-255).
T11 sequence: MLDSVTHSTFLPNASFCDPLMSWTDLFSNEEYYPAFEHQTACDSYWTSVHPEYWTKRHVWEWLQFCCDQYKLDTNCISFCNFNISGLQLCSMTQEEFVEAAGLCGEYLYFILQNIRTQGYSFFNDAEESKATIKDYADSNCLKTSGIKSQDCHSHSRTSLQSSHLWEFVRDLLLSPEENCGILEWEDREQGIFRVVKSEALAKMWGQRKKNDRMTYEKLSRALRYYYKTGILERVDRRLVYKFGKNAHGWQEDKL
Conditions: protein: recombinant; tags: N-terminal GST; dsDNA, one strand shown. The method in brief: as §1

In a further experiment the target is T12, ETV3 (Homo sapiens, UniProt P41162-2 1-143).
T12 sequence: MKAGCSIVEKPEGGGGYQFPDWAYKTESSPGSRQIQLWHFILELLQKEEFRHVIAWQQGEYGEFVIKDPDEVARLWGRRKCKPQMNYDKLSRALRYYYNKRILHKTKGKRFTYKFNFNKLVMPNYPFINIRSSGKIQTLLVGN
The note with it: protein: recombinant; tags: N-terminal GST; dsDNA, one strand shown. The procedure, abridged:
as §1

The next experiment deals with ETV6 (Homo sapiens, UniProt P41212 1-452). Conditions: protein: recombinant; tags: N-terminal GST; dsDNA, one strand shown. The method in brief: as §1
ETV6, sequence (P41212 whole entry): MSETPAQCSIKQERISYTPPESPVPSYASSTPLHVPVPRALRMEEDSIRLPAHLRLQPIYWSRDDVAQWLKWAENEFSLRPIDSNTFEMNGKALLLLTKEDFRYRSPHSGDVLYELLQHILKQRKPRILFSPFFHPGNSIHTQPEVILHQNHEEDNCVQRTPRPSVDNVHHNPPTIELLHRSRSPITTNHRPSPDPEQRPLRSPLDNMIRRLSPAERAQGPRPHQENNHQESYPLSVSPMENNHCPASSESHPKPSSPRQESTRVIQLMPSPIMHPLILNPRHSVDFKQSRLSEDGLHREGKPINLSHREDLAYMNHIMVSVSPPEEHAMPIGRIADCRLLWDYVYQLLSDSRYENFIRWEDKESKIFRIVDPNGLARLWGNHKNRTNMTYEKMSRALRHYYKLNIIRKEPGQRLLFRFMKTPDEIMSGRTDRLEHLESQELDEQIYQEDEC

HSF1, sequence (Q00613 whole entry): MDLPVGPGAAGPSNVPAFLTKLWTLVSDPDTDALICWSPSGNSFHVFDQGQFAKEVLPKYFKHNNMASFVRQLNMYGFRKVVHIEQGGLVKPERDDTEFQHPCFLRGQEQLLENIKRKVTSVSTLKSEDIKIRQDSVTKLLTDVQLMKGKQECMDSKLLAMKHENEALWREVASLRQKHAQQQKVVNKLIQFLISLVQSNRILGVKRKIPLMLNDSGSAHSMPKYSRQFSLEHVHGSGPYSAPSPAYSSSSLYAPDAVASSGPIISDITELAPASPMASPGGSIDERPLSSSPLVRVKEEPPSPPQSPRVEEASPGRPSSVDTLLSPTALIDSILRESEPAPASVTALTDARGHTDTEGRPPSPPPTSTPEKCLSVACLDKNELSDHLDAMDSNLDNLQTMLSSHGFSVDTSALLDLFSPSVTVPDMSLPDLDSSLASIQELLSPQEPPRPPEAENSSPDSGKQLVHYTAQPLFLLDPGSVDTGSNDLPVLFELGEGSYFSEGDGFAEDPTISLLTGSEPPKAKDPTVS
ETV5, sequence (P41161 whole entry): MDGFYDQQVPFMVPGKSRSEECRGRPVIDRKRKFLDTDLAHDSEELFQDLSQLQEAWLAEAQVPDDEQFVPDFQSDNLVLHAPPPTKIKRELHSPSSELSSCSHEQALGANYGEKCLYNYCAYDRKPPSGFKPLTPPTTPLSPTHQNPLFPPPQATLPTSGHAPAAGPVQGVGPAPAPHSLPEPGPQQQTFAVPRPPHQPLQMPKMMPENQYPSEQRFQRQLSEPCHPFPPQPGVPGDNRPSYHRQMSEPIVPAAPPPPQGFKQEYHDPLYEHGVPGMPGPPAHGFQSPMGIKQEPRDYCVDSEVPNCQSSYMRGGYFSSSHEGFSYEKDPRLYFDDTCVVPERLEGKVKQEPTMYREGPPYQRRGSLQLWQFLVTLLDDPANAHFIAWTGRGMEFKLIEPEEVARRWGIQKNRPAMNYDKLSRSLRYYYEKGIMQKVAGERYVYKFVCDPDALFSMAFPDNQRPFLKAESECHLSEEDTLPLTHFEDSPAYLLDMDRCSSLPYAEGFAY
ELF4, sequence (Q99607 whole entry): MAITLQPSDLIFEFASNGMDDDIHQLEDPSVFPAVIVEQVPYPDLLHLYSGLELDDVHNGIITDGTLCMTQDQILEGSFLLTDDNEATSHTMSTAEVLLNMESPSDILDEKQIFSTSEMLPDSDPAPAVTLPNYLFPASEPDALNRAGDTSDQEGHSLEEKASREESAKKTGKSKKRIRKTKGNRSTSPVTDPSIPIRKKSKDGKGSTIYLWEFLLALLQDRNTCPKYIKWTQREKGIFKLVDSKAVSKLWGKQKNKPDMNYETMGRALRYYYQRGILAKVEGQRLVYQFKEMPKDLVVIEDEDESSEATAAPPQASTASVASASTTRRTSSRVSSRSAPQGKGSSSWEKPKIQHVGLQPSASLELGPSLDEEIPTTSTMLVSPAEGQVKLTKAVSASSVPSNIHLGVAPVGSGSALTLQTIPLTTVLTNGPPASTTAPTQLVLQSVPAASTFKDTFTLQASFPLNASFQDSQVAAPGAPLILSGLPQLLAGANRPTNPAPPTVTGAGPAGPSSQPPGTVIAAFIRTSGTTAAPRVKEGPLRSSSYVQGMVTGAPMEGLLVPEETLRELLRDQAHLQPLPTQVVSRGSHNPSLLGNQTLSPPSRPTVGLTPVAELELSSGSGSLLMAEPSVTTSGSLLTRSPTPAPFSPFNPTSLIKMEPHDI
ETV1, sequence (P50549 whole entry): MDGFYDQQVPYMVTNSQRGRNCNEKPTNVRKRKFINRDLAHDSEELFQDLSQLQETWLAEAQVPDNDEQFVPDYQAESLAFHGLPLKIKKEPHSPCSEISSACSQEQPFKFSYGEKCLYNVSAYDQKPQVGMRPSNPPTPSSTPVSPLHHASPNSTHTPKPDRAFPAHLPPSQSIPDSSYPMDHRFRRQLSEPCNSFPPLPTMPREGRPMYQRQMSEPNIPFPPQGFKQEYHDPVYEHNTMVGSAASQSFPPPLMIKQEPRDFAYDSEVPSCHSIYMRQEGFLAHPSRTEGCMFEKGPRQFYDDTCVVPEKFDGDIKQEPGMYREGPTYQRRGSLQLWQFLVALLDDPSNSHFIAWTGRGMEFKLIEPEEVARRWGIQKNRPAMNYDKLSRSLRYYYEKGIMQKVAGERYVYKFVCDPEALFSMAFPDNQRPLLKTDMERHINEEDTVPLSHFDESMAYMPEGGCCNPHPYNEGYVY
CRX, sequence (O43186 whole entry): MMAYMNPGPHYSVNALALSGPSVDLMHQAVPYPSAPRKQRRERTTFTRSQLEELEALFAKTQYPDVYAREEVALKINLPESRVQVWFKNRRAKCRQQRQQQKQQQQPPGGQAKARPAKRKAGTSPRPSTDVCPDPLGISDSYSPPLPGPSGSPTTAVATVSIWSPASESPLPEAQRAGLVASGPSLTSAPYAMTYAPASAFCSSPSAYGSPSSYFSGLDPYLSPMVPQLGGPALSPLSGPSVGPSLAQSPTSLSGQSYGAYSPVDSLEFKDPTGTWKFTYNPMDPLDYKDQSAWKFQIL

Take TAACAA: the binding signal with FEV is 1.18 fold enrichment (6-mer frequency, TF over GST control); with ETV5 it was 1.12 fold enrichment (6-mer frequency, TF over GST control); with HSF1, 1.25 fold enrichment (6-mer frequency, TF over GST control); in the experiment with SPIC, 1.12 fold enrichment (6-mer frequency, TF over GST control); with ELF4, 1.19 fold enrichment (6-mer frequency, TF over GST control); in the experiment with ELK4, 1.15 fold enrichment (6-mer frequency, TF over GST control). The binding signal was 1.26 fold enrichment (6-mer frequency, TF over GST control) with ETV2; 1.28 fold enrichment (6-mer frequency, TF over GST control) with ELF3; 1.48 fold enrichment (6-mer frequency, TF over GST control) with CRX; 1.2 fold enrichment (6-mer frequency, TF over GST control) with ETV1; 1.33 fold enrichment (6-mer frequency, TF over GST control) in the experiment with ERF; 1.18 fold enrichment (6-mer frequency, TF over GST control) with ETV3L. For the same sequence, the binding signal is 1.15 fold enrichment (6-mer frequency, TF over GST control) in the experiment with ETS2; 1.14 fold enrichment (6-mer frequency, TF over GST control) in the experiment with SPDEF; 1.21 fold enrichment (6-mer frequency, TF over GST control) with ETV7; 1.14 fold enrichment (6-mer frequency, TF over GST control) in the experiment with ELF5; 1.19 fold enrichment (6-mer frequency, TF over GST control) with ETV3; 1.15 fold enrichment (6-mer frequency, TF over GST control) with ETV6.
